Inconclusive results are not listed. Entries that show only a call come without a potency. Calls of active or inactive are those of the source. The call rests on the fitted dose curve; in most records, active means well fitted inhibition curve with a large enough effect in the repeat runs; inconclusive means weak or mixed curves, or effect the other way; inactive means no such curve, though single readings can be large or run the other way.
Potency means the concentration at half of the fitted maximal effect.

Sequence of Nuclear receptor subfamily 1 group I member 3 (Homo sapiens) (Q14994 whole entry, looked up): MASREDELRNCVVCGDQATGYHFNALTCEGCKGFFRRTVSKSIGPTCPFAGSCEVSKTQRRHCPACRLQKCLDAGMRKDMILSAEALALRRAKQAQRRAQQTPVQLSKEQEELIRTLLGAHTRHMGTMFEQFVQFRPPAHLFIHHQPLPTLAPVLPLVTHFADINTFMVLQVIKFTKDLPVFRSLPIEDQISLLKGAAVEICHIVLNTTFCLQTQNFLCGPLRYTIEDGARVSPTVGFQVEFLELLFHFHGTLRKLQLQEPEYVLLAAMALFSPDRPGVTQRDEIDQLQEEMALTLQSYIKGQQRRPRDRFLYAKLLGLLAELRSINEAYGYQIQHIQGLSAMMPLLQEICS

The test concerns the target Nuclear receptor subfamily 1 group I member 3 (Homo sapiens) (UniProt Q14994). Briefly: qHTS assay to identify small molecule antagonists of the constitutive androstane receptor (CAR) signaling pathway (AID 1224838).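 Further: HepG2 cells stably expressing hCAR with CYP2B6 luciferase reporter stimulated by CITCO; nearly all actives have a fitted effect of over 40% in size.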 Particulars: HepG2-CYP2B6-hCAR luciferase, CITCO-stimulated, 24 h; series mostly up to 92.4 µM. The text has this:
U.S. Tox21 Program National Center for Advancing Translational Sciences [NCATS] NIH Chemical Genomics Center [NCGC] U.S. Environmental Protection Agency [EPA] National Institutes of Environmental Health Sciences [NIEHS] National Toxicology Program [NTP] U.S. Food and Drug Administration [FDA] Tox21 Assay Overview: The constitutive androstane receptor (CAR) is a nuclear receptor which regulates multiple drug metabolizing enzymes (DMEs) and transporters. Activating CAR will generally increase the transcription and subsequent translation of CYP2B6 and CYP3A4. These two DMEs represent about 50% of the drug metabolizing potential in the body. When CAR is deactivated, the metabolizing potential in the body will decrease, subsequently increasing the toxicity in the body or lowering the therapeutic potential of a pro-drug. Recently, there have also been studies performed indicating CARs role in energy metabolism and cancer therapy. Therefore, inhibiting CARs activity could have a potential effect on diabetes and cancer. Identifying environmental toxins and compounds which modulate CAR, through the use of the Tox21 10K compound collection, will be an important step in determining the toxicity and potential therapeutic effects these factors will have on the human body.
Tox21 Assay Protocol Summary: A double-stable (hCAR and CYP2B6-2.2kb) transfected cell line, derived from human hepatoma (HepG2) cells, was utilized for the duration of the quantitative high-throughput screens. The HepG2-CYP2B6-hCAR cells suspended in DMEM culture medium supplemented with 10% FBS, 5 ug/mL blasticidin, 0.5 mg/mL geneticin, 100 U/mL penicillin and 100 ug/mL streptomycin were dispensed at 2500 cells/4 uL/well in 1536-well white solid bottom plates using a Multidrop Combi. After the assay plates were incubated at 37 C/5% CO2 for 4 hrs, 23 nL of compounds at 15 concentrations (from 5-48 columns) or positive control (from 1 to 4 columns) were transferred to the assay plates using a Pintool station. One uL of CITCO, was added using a Flying Reagent Dispenser to generate a final concentration of 50 nM CITCO inside each well. After a 24 hr incubation period at 37 C/5% CO2, four uL of ONE-Glo reagent was added into the assay plates using a Flying Reagent Dispenser. After a 30 min incubation period at room temperature, the luminescence intensity in the assay plates was measured using a ViewLux plate reader.
On the technique in general: Quantitative high-throughput screening tests each substance at several concentrations.
Turning to `CCN(CC)C(C)CN1c2ccccc2Sc2ccccc21` (stereo not given), the Potency entry was “inactive”. As to `CN(C)CCCOc1nn(Cc2ccccc2)c2ccccc12`, the Potency result was “inactive”.

For the molecule `CCOC(=O)CC(=O)c1cc(F)c(Cl)nc1Cl`, the Potency entry is “inactive”. Consider `CCCCOC(=O)c1ccccc1C(=O)OCC(CC)CCCC` (stereo not given), for which the Potency result was “inactive”. Under `CC(=O)SCc1ccco1` stands “inactive”; under `Cc1ccccn1`, “inactive”. Under `C=CC(=O)OCC(C)OCC(C)OCC(C)OC(=O)C=C` (stereo not given) stands “inactive”; under `CC(C)(C)c1ccc(S)cc1`, “inactive”. Under `NCCCN(CCO)CCO` stands “inactive”. For `CNS(=O)(=O)Cc1ccc2[nH]cc(CCN(C)C)c2c1`, the Potency result was “inactive”. Under `c1ccc(OCc2ccc(CCCN3CCOCC3)cc2)cc1` stands “inactive”. Turning to `CC[C@@H]1C[C@H](N(Cc2cc(C(F)(F)F)cc(C(F)(F)F)c2)C(C)=O)c2cc(C(F)(F)F)ccc2N1C(=O)OC(C)C`, the Potency entry was “inactive”.

In the case of `CN1CCC[C@@H]1c1cccnc1`, the Potency result was “inactive”. Regarding `Oc1ccc(C(O)CNCCCCCCNCC(O)c2ccc(O)c(O)c2)cc1O` (stereo not given), the Potency entry was “inactive”. Under `CC(=O)NCCCS(=O)(=O)O` stands “inactive”; under `COc1ccc2[nH]c(S(=O)Cc3ncc(C)c(OC)c3C)nc2n1` (stereo not given), “inactive”; under `CCCC(=O)OCC`, “inactive”. For the molecule `O=C(O)c1cccc(N(Cc2cccnc2)c2ccc(OC(F)F)c(OC(F)F)c2)c1`, the Potency result was “inactive”. For the molecule `CCCc1ccccc1`, the Potency result is “inactive”. The result for `O=[N+]([O-])c1cc[n+]([O-])cc1` reads 43.3 µM (active); that for `C[C@H](CCC(=O)O)[C@H]1CC[C@H]2[C@@H]3[C@H](O)C[C@@H]4C[C@H](O)CC[C@]4(C)[C@H]3CC[C@]12C`, “inactive”; that for `CN(C)CCCNCCCN`, “inactive”. Under `O=C1CCCCCO1` stands “inactive”; under `COc1ccc(OC)c(OC)c1`, “inactive”.

For the molecule `CC(O)C1CCCCC1` (stereo not given), the Potency entry is “inactive”. Regarding `CC(=O)[C@@]1(O)CC[C@H]2[C@@H]3C[C@H](C)C4=CC(=O)CC[C@]4(C)[C@H]3CC[C@@]21C`, the Potency result was “inactive”. Take `O=C(O)Cc1cc(I)c(Oc2ccc(O)c(I)c2)c(I)c1`: the Potency entry is “inactive”. Consider `O=S(=O)(O)c1ccc(O)c2ncccc12`, for which the Potency entry was “inactive”. In the case of `CCCCOc1ccc(CC(=O)NO)cc1`, the Potency entry is “inactive”. On to `CC(C)CCCC(C)CCO` (stereo not given), for which the Potency entry was “inactive”. Under `Nc1nc(N)c2nc(CNc3ccc(C(=O)N[C@@H](CCC(=O)O)C(=O)O)cc3)cnc2n1` stands 0.0404 µM (active). The result for `CN1CCN(C2=Nc3cc(Cl)ccc3Nc3ccccc32)CC1` reads “inactive”; that for `COc1ccc(C(C)=O)cc1`, “inactive”.

In the case of `O=C1Nc2cc(Cl)ccc2Oc2ccccc21`, the Potency entry was “inactive”.

For `CC(=O)c1c(C)c([N+](=O)[O-])c(C(C)(C)C)c([N+](=O)[O-])c1C`, the Potency entry was “inactive”.

With `O=C(c1ccc(O)cc1)c1ccc(O)cc1`, the Potency entry was “inactive”. `Cl/C(=C\n1cncn1)c1ccc(Cl)cc1Cl`: the Potency result was “inactive”.

With `CC/C(=C\C(=N/O)C(N)=O)C(C)[N+](=O)[O-]` (stereo not given), the Potency result was “inactive”. The result for `CCc1nn(C2CCCCC2)c2cc(C3(C#N)CCC(C(=O)O)CC3)ccc12` (stereo not given) reads “inactive”; that for `Cc1ccc(C)o1`, “inactive”.

The record behind these values is PubChem BioAssay (Tox21).
